Results taken from PubChem BioAssay (Tox21).
Where “and” joins values, the source holds several entries; their conditions need not be identical. Equal values may be shown once. Inconclusive results are not listed. Entries that show only a call come without a potency. Calls of active or inactive are those of the source. The call rests on the fitted dose curve; in most records, active means well fitted curve in the direction sought with a large enough effect in the repeat runs; inconclusive means weak or mixed curves; inactive means no such curve, though single readings can be large; an effect the other way counts as inactive or inconclusive.

What was measured:
[1] = target: Cytochrome P450 2D6 (Homo sapiens) (UniProt P10635); test: Cytochrome P450 Family 2 Subfamily D Member 6 (CYP2D6) small molecule antagonists: luciferase reporter qHTS assay (AID 1671196); further: nearly all actives have a fitted effect of over 50% in size
Sequence of Cytochrome P450 2D6 (Homo sapiens) (P10635 whole entry, looked up): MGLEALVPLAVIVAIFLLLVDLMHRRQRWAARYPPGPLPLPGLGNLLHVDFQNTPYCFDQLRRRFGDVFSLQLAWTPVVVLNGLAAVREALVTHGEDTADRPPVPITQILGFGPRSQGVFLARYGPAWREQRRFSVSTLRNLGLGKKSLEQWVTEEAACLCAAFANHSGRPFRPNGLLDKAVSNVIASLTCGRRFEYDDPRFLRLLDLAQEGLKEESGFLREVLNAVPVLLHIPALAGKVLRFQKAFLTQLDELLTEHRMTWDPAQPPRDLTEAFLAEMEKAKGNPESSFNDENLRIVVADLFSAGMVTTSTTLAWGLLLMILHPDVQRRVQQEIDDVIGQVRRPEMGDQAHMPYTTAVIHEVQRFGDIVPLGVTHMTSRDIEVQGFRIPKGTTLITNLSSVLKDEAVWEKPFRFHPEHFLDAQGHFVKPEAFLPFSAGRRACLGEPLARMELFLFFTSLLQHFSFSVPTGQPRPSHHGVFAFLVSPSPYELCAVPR
Procedure, shortened: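 Luminescence (RLU), read 20 min after detection reagent, indicated CYP2D6 conversion of proluciferin to luciferin during a 1 h NADPH-dependent reaction at room temperature.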

[2] = target: Cytochrome P450 2C19 (Homo sapiens) (UniProt P33261); test: Cytochrome P450 Family 2 Subfamily C Member 19 (CYP2C19) small molecule antagonists: luciferase reporter qHTS assay (AID 1671197); further: nearly all actives have a fitted effect of over 65% in size
Sequence of Cytochrome P450 2C19 (Homo sapiens) (P33261 whole entry, looked up): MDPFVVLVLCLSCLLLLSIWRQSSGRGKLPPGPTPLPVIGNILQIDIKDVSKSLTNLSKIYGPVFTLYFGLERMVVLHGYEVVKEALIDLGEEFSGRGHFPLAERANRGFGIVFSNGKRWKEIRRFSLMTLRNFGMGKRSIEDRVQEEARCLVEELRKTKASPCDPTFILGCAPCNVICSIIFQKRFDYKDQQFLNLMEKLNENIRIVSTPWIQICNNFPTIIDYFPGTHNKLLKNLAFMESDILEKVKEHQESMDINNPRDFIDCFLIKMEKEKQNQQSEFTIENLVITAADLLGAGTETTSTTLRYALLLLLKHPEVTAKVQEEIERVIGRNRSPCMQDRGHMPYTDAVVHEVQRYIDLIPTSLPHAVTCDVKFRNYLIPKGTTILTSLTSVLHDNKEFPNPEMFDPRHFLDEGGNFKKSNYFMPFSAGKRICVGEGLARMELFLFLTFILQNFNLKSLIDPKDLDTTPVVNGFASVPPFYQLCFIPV
Procedure, shortened: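 Relative luminescence units recorded 20 min after the detection reagent stopped a 1 h, 37C CYP2C19 reaction on proluciferin substrate, which was started by NADPH regeneration following 10 min room-temperature compound preincubation; ketoconazole positive control.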

[3] = target: Cytochrome P450 2C9 (Homo sapiens) (UniProt P11712); test: Cytochrome P450 Family 2 Subfamily C Member 9 (CYP2C9) small molecule antagonists: luciferase reporter qHTS assay (AID 1671198); further: nearly all actives have a fitted effect of over 50% in size
Sequence of Cytochrome P450 2C9 (Homo sapiens) (P11712 whole entry, looked up): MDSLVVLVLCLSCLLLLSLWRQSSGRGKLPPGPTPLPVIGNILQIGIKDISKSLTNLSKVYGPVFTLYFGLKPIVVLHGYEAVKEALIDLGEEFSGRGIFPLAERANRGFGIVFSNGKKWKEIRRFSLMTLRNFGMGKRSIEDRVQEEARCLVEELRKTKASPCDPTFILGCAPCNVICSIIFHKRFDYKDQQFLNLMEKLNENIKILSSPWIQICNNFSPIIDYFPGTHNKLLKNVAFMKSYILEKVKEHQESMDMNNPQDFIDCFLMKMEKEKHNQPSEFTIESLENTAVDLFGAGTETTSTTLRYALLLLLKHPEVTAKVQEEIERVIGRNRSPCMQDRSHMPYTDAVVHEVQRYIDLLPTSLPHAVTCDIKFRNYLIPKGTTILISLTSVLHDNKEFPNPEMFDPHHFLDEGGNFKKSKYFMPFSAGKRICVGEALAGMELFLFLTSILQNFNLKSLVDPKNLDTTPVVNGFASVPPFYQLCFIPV
Procedure, shortened: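 Enzyme-substrate mix preincubated with compound 10 min at room temperature; reaction started with NADPH regeneration solution, 1 h 37C. Luminescent luciferin product read after 20 min detection reagent.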

[4] = target: Cytochrome P450 1A2 (Homo sapiens) (UniProt P05177); test: Cytochrome P450 Family 1 Subfamily A Member 2 (CYP1A2) small molecule antagonists: luciferase reporter qHTS assay (AID 1671199); further: nearly all actives have a fitted effect of over 50% in size
Sequence of Cytochrome P450 1A2 (Homo sapiens) (P05177 whole entry, looked up): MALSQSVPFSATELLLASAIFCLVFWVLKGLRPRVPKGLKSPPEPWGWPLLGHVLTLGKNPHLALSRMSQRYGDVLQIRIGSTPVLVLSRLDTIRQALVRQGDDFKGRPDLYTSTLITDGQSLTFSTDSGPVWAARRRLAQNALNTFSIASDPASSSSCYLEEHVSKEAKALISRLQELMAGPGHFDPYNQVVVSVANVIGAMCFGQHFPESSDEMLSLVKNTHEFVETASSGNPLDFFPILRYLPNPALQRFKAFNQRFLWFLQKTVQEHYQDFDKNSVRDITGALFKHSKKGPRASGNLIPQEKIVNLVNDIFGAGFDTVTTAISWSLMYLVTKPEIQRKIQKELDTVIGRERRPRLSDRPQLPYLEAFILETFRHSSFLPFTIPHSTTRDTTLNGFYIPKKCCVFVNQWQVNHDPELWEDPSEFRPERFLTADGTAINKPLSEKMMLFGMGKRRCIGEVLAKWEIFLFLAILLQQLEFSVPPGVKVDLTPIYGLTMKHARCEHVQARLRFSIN
Procedure, shortened: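 CYP1A2 turnover of a luminogenic substrate was quantified after 1 h with NADPH regeneration at room temperature. Furafylline served as positive control.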

[5] = target: Voltage-gated inwardly rectifying potassium channel KCNH2 (Homo sapiens) (UniProt Q12809); test: Human Ether-a-go-go-Related Gene (hERG) channel small molecule antagonists: fluorescence cell-based qHTS assay (AID 1671200); further: nearly all actives have a fitted effect of over 50% in size
Sequence of Voltage-gated inwardly rectifying potassium channel KCNH2 (Homo sapiens) (Q12809 whole entry, looked up): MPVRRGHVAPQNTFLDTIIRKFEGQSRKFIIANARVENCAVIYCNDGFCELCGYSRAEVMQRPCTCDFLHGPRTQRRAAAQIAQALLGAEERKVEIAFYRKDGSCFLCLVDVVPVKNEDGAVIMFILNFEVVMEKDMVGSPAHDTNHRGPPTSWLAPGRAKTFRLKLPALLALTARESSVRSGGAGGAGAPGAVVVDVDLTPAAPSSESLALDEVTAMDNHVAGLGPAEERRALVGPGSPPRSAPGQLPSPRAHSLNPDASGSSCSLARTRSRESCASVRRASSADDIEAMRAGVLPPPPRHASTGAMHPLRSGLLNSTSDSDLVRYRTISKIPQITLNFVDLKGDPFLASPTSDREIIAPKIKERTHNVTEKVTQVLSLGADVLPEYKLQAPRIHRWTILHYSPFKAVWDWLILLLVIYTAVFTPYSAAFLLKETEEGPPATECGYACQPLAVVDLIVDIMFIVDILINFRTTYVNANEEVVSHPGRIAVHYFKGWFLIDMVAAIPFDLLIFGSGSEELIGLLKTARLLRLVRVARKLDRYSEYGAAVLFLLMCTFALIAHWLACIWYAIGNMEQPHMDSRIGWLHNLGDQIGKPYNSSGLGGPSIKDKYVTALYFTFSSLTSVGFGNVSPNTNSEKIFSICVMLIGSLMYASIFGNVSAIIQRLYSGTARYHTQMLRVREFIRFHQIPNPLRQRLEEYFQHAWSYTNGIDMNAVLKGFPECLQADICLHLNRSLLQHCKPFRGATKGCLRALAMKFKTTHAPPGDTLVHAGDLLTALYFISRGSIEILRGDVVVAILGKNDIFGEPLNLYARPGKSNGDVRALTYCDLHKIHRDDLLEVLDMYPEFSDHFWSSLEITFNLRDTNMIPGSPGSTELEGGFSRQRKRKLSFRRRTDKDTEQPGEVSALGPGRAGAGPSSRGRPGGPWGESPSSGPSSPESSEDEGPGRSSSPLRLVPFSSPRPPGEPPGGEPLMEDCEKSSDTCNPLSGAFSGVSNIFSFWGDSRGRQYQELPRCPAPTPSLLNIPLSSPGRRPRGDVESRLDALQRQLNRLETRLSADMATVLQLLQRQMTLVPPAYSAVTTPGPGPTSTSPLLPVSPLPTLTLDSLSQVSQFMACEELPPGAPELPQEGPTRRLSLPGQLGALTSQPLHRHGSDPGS
Procedure, shortened: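 First, 1000 cells per well are seeded and cultured overnight at 37 C. Next, FluxOR II dye is loaded for 1 h at room temperature, protected from light. After 10 more minutes, stimulus is added and fluorescence is read.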

[6] = target: Cytochrome P450 3A4 (Homo sapiens) (UniProt P08684); test: Cytochrome P450 Family 3 Subfamily A Member 4 (CYP3A4) small molecule antagonists: luciferase reporter qHTS assay (AID 1671201); further: nearly all actives have a fitted effect of over 50% in size
Sequence of Cytochrome P450 3A4 (Homo sapiens) (P08684 whole entry, looked up): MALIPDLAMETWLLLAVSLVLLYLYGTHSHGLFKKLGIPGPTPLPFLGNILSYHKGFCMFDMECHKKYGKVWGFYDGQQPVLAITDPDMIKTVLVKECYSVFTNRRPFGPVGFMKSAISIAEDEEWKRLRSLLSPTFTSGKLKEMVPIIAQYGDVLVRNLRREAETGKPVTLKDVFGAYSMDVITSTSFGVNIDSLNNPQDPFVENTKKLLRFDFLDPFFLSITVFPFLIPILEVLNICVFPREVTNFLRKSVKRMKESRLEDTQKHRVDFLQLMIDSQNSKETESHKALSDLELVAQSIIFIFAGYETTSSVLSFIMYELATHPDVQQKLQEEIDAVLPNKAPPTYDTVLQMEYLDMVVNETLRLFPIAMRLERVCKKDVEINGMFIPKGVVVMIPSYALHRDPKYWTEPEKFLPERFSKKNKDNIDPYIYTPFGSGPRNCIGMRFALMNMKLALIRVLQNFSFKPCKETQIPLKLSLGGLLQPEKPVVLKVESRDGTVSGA
Procedure, shortened: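 Enzyme and proluciferin substrate are mixed with test chemicals for 10 min, then NADPH regeneration system drives turnover for 1 h at room temperature. A detection reagent halts the reaction; luminescence after 20 min gives relative activity.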
Potency means the concentration at half of the fitted maximal effect.

SMILES	Potency [1]	Potency [2]	Potency [3]	Potency [4]	Potency [5]	Potency [6]
O=[N+]([O-])C1(Br)COCOC1	inactive	15.9 µM (active)	7.1 µM (active)	15.9 µM (active)	54.9 µM (active)	
CCN(CC)C(=O)/C(C#N)=C/c1cc(O)c(O)c([N+](=O)[O-])c1	inactive	inactive	0.195 µM (active)	inactive	inactive	inactive
Nc1cccc2c(N)cccc12	2.38 µM (active)	7.96 µM (active)	9.2 µM (active)	3.72 µM (active)	inactive	
O=C1[C@@H]2[C@H]3CC[C@H](C3)[C@@H]2C(=O)N1CCCCN1CCN(c2ncccn2)CC1	12.3 µM (active)	inactive	inactive	inactive	inactive	
O=C(CCS)OCC(COC(=O)CCS)(COC(=O)CCS)COC(=O)CCS	inactive	15.9 µM (active)	15.9 µM (active)	inactive	38.9 µM (active)	5.64 µM (active)
CCCCCCCCCCCCCC(=O)OCC(O)CO (stereo unspecified)	inactive	35.6 µM (active)	22.4 µM (active)	22.4 µM (active)	inactive	inactive
CC(C)N=C=NC(C)C	inactive	inactive	inactive	inactive	inactive	
CC[C@H]1OC(=O)[C@H](C)[C@@H](O[C@H]2C[C@@](C)(OC)[C@@H](O)[C@H](C)O2)[C@H](C)[C@@H](O[C@@H]2O[C@H](C)C[C@H](N(C)C)[C@H]2O)[C@](C)(O)C[C@@H](C)CN(C)[C@H](C)[C@@H](O)[C@]1(C)O	inactive	inactive	inactive	inactive	inactive	
CCN(Cc1cccc(S(=O)(=O)O)c1)c1ccc(C(=C2C=CC(=[N+](CC)Cc3cccc(S(=O)(=O)O)c3)C=C2)c2ccc(O)cc2S(=O)(=O)[O-])cc1	19.3 µM (active)	13.6 µM (active)	6.83 µM (active)	17.2 µM (active)	inactive	
CO[C@@H]1[C@@H](OC)[C@H](C)[C@@](O)(CC(=O)O)O[C@H]1[C@H](C)[C@H]1O[C@@]2(CC[C@@](C)([C@H]3CC[C@@](C)([C@@H]4O[C@@H]([C@H]5O[C@](C)(O)[C@H](C)C[C@@H]5C)C[C@@H]4OC4C[C@H](OC)[C@@H](OC)[C@H](C)O4)O3)O2)C[C@H](O)[C@H]1C (stereo partly specified)	inactive	inactive	inactive	inactive	inactive	
Cc1ccc(Nc2c(F)cccc2Cl)c(CC(=O)O)c1	inactive	8.71 µM (active)	17.4 µM (active)	12.3 µM (active)	inactive	inactive
CCN(CC)CCOc1ccccc1C(=O)CCc1ccccc1	0.692 µM (active)	inactive	inactive	7.76 µM (active)	3.38 µM (active)	
COc1ccc2nc(S(=O)Cc3ncc(C)c(OC)c3C)[nH]c2c1 (stereo unspecified)	5.57 µM (active) and 17.4 µM (active)	5.57 µM (active) and 11 µM (active)	31.3 µM (active) and 13.8 µM (active)	8.83 µM (active) and 15.5 µM (active)	inactive	
CCC(C)(C)C(=O)O	inactive	inactive	inactive	inactive	inactive	
CCC(CO)(CO)CO	inactive	inactive	inactive	inactive	inactive	inactive
CCCCOC(=O)CCCCC(=O)OCCCC	inactive	35.6 µM (active)	11.2 µM (active)	31.7 µM (active)	inactive	inactive
CC(C)C(O)C(C)(C)CO (stereo unspecified)	32.7 µM (active)	41.2 µM (active)	65.3 µM (active)	65.3 µM (active)	inactive	
C=C(C)C(=O)OCCC(F)(F)C(F)(F)C(F)(F)C(F)(F)C(F)(F)C(F)(F)F	inactive	inactive	inactive	inactive	inactive	
CNc1c2c(nn1C)CCCC2	inactive	inactive	inactive	inactive	inactive	inactive
Cc1ccc2c(c1[N+](=O)[O-])C(=O)c1ccccc1C2=O	inactive	inactive	inactive	4.93 µM (active)	inactive	
O=C(O)CO	inactive	inactive	inactive	inactive	inactive	inactive
O=C(NS(=O)(=O)/C=C/c1ccccc1)c1ccc(F)cc1Cl	inactive	inactive	10 µM (active)	inactive	inactive	inactive
NC(=O)CCCCC(N)=O	inactive	inactive	inactive	inactive	inactive	inactive
CCN(Cc1cccc(S(=O)(=O)O)c1)c1ccc(C(=C2C=CC(=[N+](CC)Cc3cccc(S(=O)(=O)O)c3)C=C2)c2ccccc2S(=O)(=O)[O-])cc1	17.9 µM (active)	17.9 µM (active)	11.3 µM (active)	17.9 µM (active)	inactive	
C1CCCCC1	inactive	inactive	inactive	inactive	inactive	
Oc1ccc2c(c1)Cc1ccccc1-2	inactive	28.3 µM (active)	35.6 µM (active)	3.56 µM (active)	inactive	inactive
CC(C)(C)C(O)/C=C/c1ccc2c(c1)OCO2 (stereo unspecified)	27.5 µM (active)	3.89 µM (active)	3.89 µM (active)	5.75 µM (active)	inactive	
CCOC(=O)Oc1ccc(CCNC(=O)[C@H](CCSC)NC(C)=O)cc1OC(=O)OCC	inactive	inactive	17.4 µM (active)	inactive	inactive	
